This is a sample that favours compounds with a hit; in the whole collection about 2.4% have one here.
D2 ag-1: activates the human D2 dopamine receptor; P14416; HEK293 T-REx D2 cells, calcium flux agonist mode; activation, % at 2 µM; 0.53% of 340,000 active; AID 485358;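 active means activation over 3 SD above normal in the single-dose calcium agonist read, cut at about 30% in these data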; further: 0% is about no effect
Target sequence (P14416 whole entry, looked up): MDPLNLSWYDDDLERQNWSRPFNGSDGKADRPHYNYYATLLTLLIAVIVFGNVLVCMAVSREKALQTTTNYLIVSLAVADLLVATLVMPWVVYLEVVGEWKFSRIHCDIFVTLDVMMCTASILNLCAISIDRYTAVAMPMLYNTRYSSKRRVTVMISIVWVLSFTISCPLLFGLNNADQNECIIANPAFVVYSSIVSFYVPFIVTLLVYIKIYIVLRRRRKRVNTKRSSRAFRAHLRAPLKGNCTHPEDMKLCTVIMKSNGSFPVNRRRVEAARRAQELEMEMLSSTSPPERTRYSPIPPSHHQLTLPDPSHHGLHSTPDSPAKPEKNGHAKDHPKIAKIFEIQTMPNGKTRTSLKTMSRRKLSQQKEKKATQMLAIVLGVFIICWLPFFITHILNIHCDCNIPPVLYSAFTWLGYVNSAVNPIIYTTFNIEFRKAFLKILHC
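Agonism scored from kinetic calcium signal (1 read/sec, 180 s) following compound pin transfer, after a 10 s baseline. Cells: HEK293 Trex line expressing inducible D2 receptor coupled to calcium, dye-loaded after overnight culture at 30 C.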
D2 antag: D2 dopamine receptor (human) antagonism | P14416 | HEK293 TREx D2 cells, calcium flux, dopamine EC80 | inhibition, % at 10 µM | 2% of 340,000 active | AID 485344; in the data active means inhibition above about 30%; inactive means below that, where a call was filed; further: 0% is about no effect
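Tetracycline-induced HEK293 T-REx cells expressing D2 force-coupled to calcium signalling were dye-loaded, exposed to compound for 180 s, then challenged with an EC80 of dopamine; calcium flux was followed kinetically for a further 180 s.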
D2 ag-2: activates the human D2 dopamine receptor; P14416; DiscoveRx PathHunter D2 beta-arrestin, luminescence, 90 min; 100% = 57 uM dopamine signal; activation, % (test concentration not listed); 0.084% of 360,000 active; in the data active means activation above about 40%; inconclusive means between about 15% and that limit
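DiscoveRx PathHunter D2 beta-arrestin cells (2,100/well) attached overnight, then compound-stimulated 90 min at 37 C in HBSS/10 mM HEPES/0.1% Tween-20 buffer; beta-galactosidase complementation read by luminescence after 1 h at ambient temperature. Dopamine 57 uM final (EC100) as control.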
D2 PAM-1: positively modulates the human D2 dopamine receptor allosterically. HEK293 T-REx D2, calcium flux, EC20 dopamine potentiation. potentiation, % at 10 µM. 0.34% of 340,000 active;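 active means potentiation over 3 SD above the plate norm, cut at about 30% in these data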; further: 0% is about no effect
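Using a no-wash calcium dye in inducible, force-coupled HEK293 Trex cells expressing D2, we tracked fluorescence each second for 180 s after compound, then for 180 s after EC20 dopamine to detect augmented signalling.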
D2 PAM-2: potentiates the human D2 dopamine receptor allosterically; P14416; DiscoveRx D2 beta-arrestin cells, luminescence, 90 min; 100% = 57 uM dopamine signal; potentiation, % (concentration not given with the values); 0.23% of 360,000 active; in the data active means potentiation above about 50%; inconclusive means mostly about 30% to 49%
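PathHunter D2 cells, attached overnight at 37 deg C, received compound in DMSO plus dopamine at EC20 (50 nM final) for 90 min at 37 deg C. Beta-arrestin recruitment was read as luminescence after 1 h with detection reagent at ambient temperature.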
Numbers without * were called inactive; ? = inconclusive; nt = no result given.

SMILES	D2 ag-1	D2 antag	D2 ag-2	D2 PAM-1	D2 PAM-2
O=C(Nc1cccnc1)c1cc(-c2ccc(Cl)cc2Cl)on1	1	35*	3	7	-2
O=C(NNC(=S)NC(=O)C12CC3CC(CC(C3)C1)C2)c1ccncc1	66*	18	-9	-20	-38
Cc1ccc(SCC(=O)Nc2cccc(S(=O)(=O)N3CCOCC3)c2)cc1C	0	35*	-2	8	-4
CC(C)c1nnc(NC(=O)C2CCCN2C(=O)Nc2ccccc2F)s1 (stereo not given)	0	38*	-2	-6	-6
COc1ccccc1N1CCN(CCCOc2ccc(F)cc2)CC1	-1	89*	2	-23	-39
COc1cc(/C=C/C(=O)CC(=O)/C=C/c2ccc(O)c(OC)c2)ccc1O	53*	27	4	-13	-10
COc1ccc(-c2nnc(SCC(=O)Nc3cc(C)on3)o2)cc1	2	36*	-6	15	-2
O=C(CCN=C1NS(=O)(=O)c2ccccc21)Nc1ccc(Cl)cc1F	-1	40*	4	-14	-3
OC(C#CCCN1CCCCC1)(c1ccccc1)c1ccccc1	2	33*	0	-31	-11
Oc1cccc(CN2CCCCC2)c1	1	56*	-3	-13	-7
CCc1noc(C)c1C(=O)NNC(=O)c1nn(CC)c(=O)c2ccccc12	-1	12	-5	-1	25
COc1ccc(CC(=O)NC(CC(=O)O)c2ccc(OC)cc2)cc1 (stereo not given)	0	36*	-2	-5	-14
S=C1Nc2ccccc2Sc2ccc(Cl)cc21	0	-1	0	14	10
CCCCCCn1ccc(=N)cc1	-1	36*	-4	-1	-7
CCCOc1ccc(Oc2nc(NCC(C)C)nc(N3CCOCC3)n2)nn1	0	nt	nt	-5	nt
Cc1ccccc1Nc1nc(N)c(C(=O)c2ccccc2Cl)s1	0	nt	nt	-4	nt
Cn1c(=O)c2c(nc(Oc3ccccc3)n2Cc2c(Cl)cccc2Cl)n(C)c1=O	-1	nt	nt	-4	nt
CN(C)S(=O)(=O)c1ccc2c(c1)N(CC(=O)N1CCN(c3ccc(F)cc3)CC1)CCS2	1	nt	nt	3	nt
Cc1c(C(=O)NCCCN2CCCC2=O)oc2ccc(S(=O)(=O)N3CCOCC3)cc12	1	44*	-2	-4	-6
COC(=O)C1=C(C)NC2=C(C(=O)CC(C)(C)C2)C1c1ccccn1 (stereo not given)	1	-7	0	33*	3
CCOc1ccc(NCc2cc3c(C(C)(C)C)nn(-c4ccccc4)c3[nH]c2=O)cc1	0	-7	-4	2	-33
Cc1oc(-c2ccccc2)nc1CSc1nc2c(c(=O)[nH]1)CCC2	0	35*	2	6	-2
Cc1cc(S(=O)(=O)Nc2ccc3c(c2)n(C)c(=O)n3C)ccc1F	0	-5	-4	106*	-1
CCCCC1CCC(C(=O)Nc2ccccc2N2CCOCC2)CC1 (stereo not given)	1	33*	-1	11	17
O=C(CCCn1cnc([N+](=O)[O-])n1)Nc1ccc(F)c(Cl)c1	0	2	-1	1	-7
SMILES	D2 ag-1	D2 antag	D2 ag-2	D2 PAM-1	D2 PAM-2
CC(C)(C)c1ccccc1OCCOCCN1CCCCCC1	0	31*	3	-27	-10
Cc1nonc1OCCN1CCN(c2ccccc2[N+](=O)[O-])CC1	16	53*	2	-40	-16
CCOC(=O)N1CCc2c(sc3c2c(=O)n(CCc2ccccc2)c(=O)n3Cc2ccc(C)cc2C)C1	0	nt	nt	-3	nt
CS(=O)(=O)NCCNC(=O)c1cc(OCC(F)(F)F)ccc1OCC(F)(F)F	0	31*	-3	-3	-1
COc1ccccc1N1CCN(c2ncnc3c2cnn3-c2cccc(Cl)c2)CC1	0	nt	nt	2	nt
COc1cccc(C(=O)NCCNC(=O)c2ccco2)c1	0	-1	-3	4	-1
COc1cc(CN2CCN(c3cccc(C)c3C)CC2)cc(OC)c1O	-1	42*	1	-24	4
Cc1ccc(N2CCN(C(=O)c3noc4c3COc3ccc(C)cc3-4)CC2)c(C)c1	0	nt	nt	-2	nt
O=C(Cc1nc2ccccc2[nH]1)c1ccc(Cl)cc1	1	-19	-2	44*	-3
O=C1c2[nH]nc(-c3ccccc3O)c2C(c2ccc(Cl)cc2)N1Cc1ccco1 (stereo not given)	1	nt	nt	15	nt
O=C(NCC(c1cccnc1)N1CCN(Cc2ccccc2)CC1)C(=O)Nc1cccc(Cl)c1 (stereo not given)	0	nt	nt	-8	nt
CCOC(=O)c1[nH]c(=O)[nH]c1CSc1nc(C)cc(C)n1	-1	32*	-9	13	-25
O=C(CN1C(=O)C(=O)c2ccccc21)c1ccccc1	-2	3	-17	-4	-5
c1ccc(N2CCN(c3c4c(nc5ncnn35)CCC4)CC2)cc1	-1	-26	1	1	4
COc1ccc(C)cc1S(=O)(=O)N1CCN(c2cccc(Cl)c2)CC1	nt	nt	nt	-5	nt
CN1CCC(OC(c2ccccc2)c2ccccc2)CC1	-2	-17	-3	-22	-25
Cc1cccc(C(=O)O/N=C(\N)Cc2ccc([N+](=O)[O-])cc2)c1	0	16	?	6	148*
Cc1nc(-n2nnc3ccccc32)c2c3c(sc2n1)CCCC3	-1	-15	-1	-6	-4
Cc1nc2ncnn2c(N2CCN(c3cccc(C(F)(F)F)c3)CC2)c1C	nt	nt	2	nt	-6
CCN(CC)CCCNC(=O)C(C)n1nc(C)n2c(cc3occc32)c1=O (stereo not given)	0	nt	nt	-21	nt
CC(=O)Nc1ccc(NC(=O)C2Cc3ccccc3N2C(=O)c2ccccc2)cc1 (stereo not given)	2	nt	nt	-4	nt
O=C(NCCCN1CCCC1=O)Nc1ccc([N+](=O)[O-])cc1	0	35*	-19	8	-5
CCN(Cc1ccccc1)C(c1cccs1)c1nnnn1C1CCCCC1 (stereo not given)	0	8	-4	2	-30
NC(=O)C1CCN(S(=O)(=O)c2cc3c4c(c2)CCN4C(=O)CC3)CC1	0	30*	-6	3	4
CC(C)Cc1ccc(S(=O)(=O)N2CCC(c3ccncc3)CC2)cc1	0	nt	nt	-12	nt

Bioassay records: PubChem, National Center for Advancing Translational Sciences (NCATS)
